IEC-6 cytotox = cytotoxicity in IEC-6 intestinal epithelial cells, primary screen, cytotoxicity control for KLF5 inhibitor project, cell-based, luminescence. IEC-6 cytotoxicity, luminescence viability. inhibition, % at 5 µM. 290,000 tested, 0.78% active. AID 1825, 2009; in the data active = inhibition above about 22%;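 also: 0% = plate median of test compound wells and 100% = cytotoxic reference compound wells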
KLF5 inhibitor = KLF5 expression inhibitors, primary screen, DLD-1 cells, luminescence | DLD-1 KLF5 promoter-luciferase reporter | inhibition, % at 5 µM | 290,000 tested, 0.23% active;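 active = inhibition above a per-plate limit of that plate's mean compound inhibition plus 3 SD, cut at about 60% in these data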;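 also: 0% = DMSO wells and 100% = LY294002 at 200 µM; higher means less KLF5 promoter-driven luciferase light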
APP transl inh = inhibitors of APP translation via 5'UTR reporter, primary screen, APP 5'UTR luciferase, SH-SY5Y cells; SH-SY5Y APP 5'UTR-luciferase reporter, luminescence; 190,000 tested, 0.82% active; inhibition, % at 2 µM;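 active = inhibition above a set limit, derived from the sample mean plus 3 SD, cut at about 45% in these data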
BaF3 tox = parental Ba/F3 cell viability inhibition, counter-screen for JAK2V617F inhibitor project, murine pro-B, CellTiter-Glo luminescence; CellTiter-Glo ATP luminescence; inhibition, % at 5.6 µM; 220,000 tested, 1.1% active;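 active = inhibition above a per-campaign cutoff, the mean inhibition of all tested compounds plus 3 SD, cut at about 27% in these data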;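 also: 0% = DMSO wells and 100% = JAK Inhibitor I control wells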
aSyn UTR inh = MLPCN primary screen, SNCA 5' untranslated region. alpha-synuclein 5'UTR reporter, inhibitor activity. inhibition, % (tested at 7.5 µM). 300,000 tested, 0.82% active; in the data active = inhibition above about 60%;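 also: H4 neuroglioblastoma cells stably carrying SNCA 5'UTR luciferase fusion; 0% = DMSO wells and 100% = positive control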
Ba/F3 V617F tox = reduced viability of JAK2V617F-dependent Ba/F3 cells, primary screen, JAK2V617F inhibitor project, cell-based, Ba/F3 EpoR-JAK2V617F, luminescence. ATP luminescence. inhibition, % at 5.6 µM. 220,000 tested, 1.1% active. AID 1446, 2008;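 active = inhibition above the campaign mean plus 3 SD over all tested compounds, cut at about 24% in these data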;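 also: cytokine-independent growth of Ba/F3 cells driven by EpoR plus mutant JAK2; 0% = DMSO-treated cells and 100% = JAK inhibitor I control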
Starred values were filed as active, the others as inactive. Rows were chosen to be rich in hits. Some 2.2% of all compounds tested hit in one or more screens of this group.

For COc1cnc(SCCC(F)=C(F)F)[nH]c1=O the results were IEC-6 cytotox 3, KLF5 inhibitor -41, APP transl inh 3, BaF3 tox 11, aSyn UTR inh 3 and Ba/F3 V617F tox 3.
Screening N#Cc1cnn2c1nc(N1CCCCC1)c1ccccc12 returned IEC-6 cytotox 2, KLF5 inhibitor 7, APP transl inh -4, BaF3 tox 8, aSyn UTR inh 64* and Ba/F3 V617F tox -1.
`CCN(c1ccccc1)S(=O)(=O)c1ccc(OC)c(NC(=O)CNC)c1` gave IEC-6 cytotox 5, KLF5 inhibitor -24, APP transl inh -12, BaF3 tox 30*, aSyn UTR inh -6 and Ba/F3 V617F tox 8.
`CC1CCN(C(=O)C2CCCN(S(=O)(=O)c3ccc4c(c3)CC(C)N4C(=O)C3CC3)C2)CC1` (centres undefined) gave IEC-6 cytotox 4, KLF5 inhibitor -2 and aSyn UTR inh 19.
For O=C(Nc1ccccc1)Nc1cc(OCC(F)(F)F)cc(OCC(F)(F)F)c1 the results were IEC-6 cytotox 13, KLF5 inhibitor 4, APP transl inh 4, BaF3 tox 6, aSyn UTR inh 74* and Ba/F3 V617F tox 23.
For O=C(NC1CCCC1)c1cc(COc2ccc3ncccc3c2)on1 the results were IEC-6 cytotox 3, KLF5 inhibitor -33, BaF3 tox 44*, aSyn UTR inh 9 and Ba/F3 V617F tox 36*.
For Cc1ccc(O)c(NC(=O)CCC2CCCCC2)c1 the results were IEC-6 cytotox -2, KLF5 inhibitor -105, APP transl inh -64, BaF3 tox 58*, aSyn UTR inh -152 and Ba/F3 V617F tox 73*.
Screening COc1ccccc1/C=C/C(=O)c1cc(Br)ccc1OC(=O)c1ccco1 returned IEC-6 cytotox 8, KLF5 inhibitor -12, APP transl inh -44, BaF3 tox 6, aSyn UTR inh -15 and Ba/F3 V617F tox 3.
`CC(C)(C)C1CCC(OC(=O)C[N+]2(C)CCCC2)CC1` (centres undefined) gave IEC-6 cytotox -2, KLF5 inhibitor -15, APP transl inh -12, BaF3 tox 36*, aSyn UTR inh 6 and Ba/F3 V617F tox 32*.
O=C(CCc1ccccc1)Nc1cc(Cl)ccc1O was read as IEC-6 cytotox 0, KLF5 inhibitor -24, APP transl inh -10, BaF3 tox 29*, aSyn UTR inh -20 and Ba/F3 V617F tox 23.
`O=C(O)c1cc(-c2ccccc2)on1` gave IEC-6 cytotox 2, KLF5 inhibitor -11, APP transl inh 3, BaF3 tox 7, aSyn UTR inh -28 and Ba/F3 V617F tox 4.
Cc1cccc(N(C(=O)c2snc(C(N)=O)c2N)C(C(=O)NCc2ccccc2)c2ccncc2)c1 (centres undefined) was read as IEC-6 cytotox -4, KLF5 inhibitor -8 and aSyn UTR inh -28.
`Cn1c(O)c(C=NCC2CCNCC2)c(=O)n(C)c1=O` gave IEC-6 cytotox 1, KLF5 inhibitor -7, APP transl inh -4, BaF3 tox 93*, aSyn UTR inh 25 and Ba/F3 V617F tox 6.
Cn1c(O)c(N=NC(=S)Nc2ccccc2F)c2cc(S(=O)(=O)N3CCOCC3)ccc21 was read as IEC-6 cytotox -8, KLF5 inhibitor -6, APP transl inh 46*, BaF3 tox 6, aSyn UTR inh 95* and Ba/F3 V617F tox 0.
`CCCNc1nc2c(c(=O)n(C)c(=O)n2C)n1Cc1cccc(C)c1` gave IEC-6 cytotox 4, KLF5 inhibitor -30, APP transl inh -8, BaF3 tox 45*, aSyn UTR inh -13 and Ba/F3 V617F tox 42*.
Screening Cc1ccc(C(=O)Nc2nc(C)c(C(=O)Nc3ccc4c(c3)CCC4)s2)cc1 returned IEC-6 cytotox 16, KLF5 inhibitor -48, APP transl inh 66*, BaF3 tox 9, aSyn UTR inh -23 and Ba/F3 V617F tox 3.
`O=C(Cn1ncn2nc(-c3ccccc3)cc2c1=O)NCc1ccccn1` gave IEC-6 cytotox 1, KLF5 inhibitor 3 and aSyn UTR inh -3.
`COC(=O)c1ccccc1NC(=O)N[C@@H](C)C(=O)OC` gave IEC-6 cytotox 3, KLF5 inhibitor -10, APP transl inh 76*, BaF3 tox -1, aSyn UTR inh 27 and Ba/F3 V617F tox -3.
Screening O=C(CCc1ccccc1)NNC(=O)Nc1ccc(F)c(Cl)c1 returned IEC-6 cytotox 7, KLF5 inhibitor 1 and aSyn UTR inh 7.
O=C(NCc1cnc2ccccn12)C1CCC(=O)N(Cc2ccccc2F)C1 (centres undefined) was read as IEC-6 cytotox -1, KLF5 inhibitor -15 and aSyn UTR inh -11.
Screening CCOC(=O)Cc1csc(NC(=O)C(C)c2ccc([N+](=O)[O-])cc2)n1 (centres undefined) returned IEC-6 cytotox -1, KLF5 inhibitor -15, APP transl inh 13, BaF3 tox 2, aSyn UTR inh 12 and Ba/F3 V617F tox -6.
For COc1ccc(C2CC(=O)N3C(=C2C#N)SCC3(O)c2ccccc2)cc1 (centres undefined) the results were IEC-6 cytotox 5, KLF5 inhibitor 1, APP transl inh -20, BaF3 tox -1, aSyn UTR inh 23 and Ba/F3 V617F tox -5.
`N#CC1=C(N)OC2=C(CCc3ccccc32)C1c1ccccc1Cl` (centres undefined) gave IEC-6 cytotox -1, KLF5 inhibitor 13, APP transl inh 94*, BaF3 tox 9, aSyn UTR inh -14 and Ba/F3 V617F tox 5.
For Cc1cccc(C(=O)N[C@H](C(=O)Nc2cccc(S(=O)(=O)N3CCCC3)c2)C(C)C)c1 the results were IEC-6 cytotox 1, KLF5 inhibitor 6, BaF3 tox -13, aSyn UTR inh 8 and Ba/F3 V617F tox -1.
Screening O=c1cc(CNc2cc(C(F)(F)F)cc(C(F)(F)F)c2)nc2sccn12 returned IEC-6 cytotox 17, KLF5 inhibitor 8, APP transl inh 0, BaF3 tox 9, aSyn UTR inh 65* and Ba/F3 V617F tox 10.
For Cc1ccc(-n2ncc3c(SCc4ccccn4)ncnc32)c(C)c1 the results were IEC-6 cytotox 1, KLF5 inhibitor 30, APP transl inh -2, BaF3 tox 35*, aSyn UTR inh -35 and Ba/F3 V617F tox 12.
Cc1ccc(C(=O)C[n+]2cccc3cc(C)ccc32)cc1 was read as IEC-6 cytotox 2, KLF5 inhibitor -11, APP transl inh 10, BaF3 tox 70*, aSyn UTR inh 1 and Ba/F3 V617F tox 5.
CC1(c2ccc(OC(F)F)cc2)NC(=O)N(CC(=O)Nc2ccc(Cl)cc2F)C1=O (centres undefined) was read as IEC-6 cytotox 3, KLF5 inhibitor 8 and aSyn UTR inh 15.
